# Most compounds without a hit are left out; they make up all but 4.2% or so of the library.
# SMARCA2 act: SMARCA2 (BRM) function activators, primary screen, cell-based, luminescence, high throughput. activation, % at 9.1 µM. MG213 cells, MMTV-luciferase reporter, dexamethasone, overnight. actives 1% (n = 370,000). AID 652017, 2013; in the data active = activation above about 7.8%;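 note: 0% = vehicle wells and 100% = reference activator wells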
# hcDAF12 agonist: H. contortus DAF-12 nuclear receptor activators, primary screen, cell-based, luminescence, HEK293, lit1-tk-luc reporter | HEK293 hcDAF-12 lit1-tk-luc reporter; 0% DMSO, 100% Δ7-dafachronic acid | activation, % at 6.8 µM | actives 1.4% (n = 370,000) | AID 652067, 2013;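 active = activation above the mean of all tested compounds plus 3 SD, cut at about 5.5% in these data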;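 note: 100% = response to 3 µM Δ7-dafachronic acid high control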
# hgDAF12 agonist: H. glycines DAF-12 receptor agonists, primary screen, cell-based, luminescence, HEK293, GAL4 fusion, UAS-luciferase | activation, % at 6.8 µM | HEK293 GAL4-hgDAF12 UAS-luciferase reporter, agonist luminescence; normalized to butyrate control | Nuclear hormone receptor DAF-12 (Heterodera glycines), GAL4 fusion | actives 1.8% (n = 370,000);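 active = activation above a cutoff set at the mean of all screened compounds plus 3 SD, cut at about 10% in these data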;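 note: 0% = DMSO wells and 100% = sodium butyrate wells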
# DAX1 inh: DAX1 (NR0B1) inhibitors on StAR promoter, primary screen, cell-based, luminescence, SF-1 (NR5A1), full-length DAX-1; HEK293T StAR-luciferase reporter, SF-1/DAX-1 repression relief; inhibition, % at 6.8 µM; actives 1.1% (n = 370,000);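 active = inhibition above the mean over all tested compounds plus 3 SD, cut at about 3.6% in these data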;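 note: 0% = DAX-1 cells with DMSO and 100% = cells lacking DAX-1 with DMSO; higher inhibition means more luminescence from relief of DAX-1 repression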
# ssDAF-12 act: S. stercoralis DAF-12 nuclear receptor activators, primary screen, cell-based, luminescence, HEK293, GRIP1 co-expression, lit1-tk-luc | Nuclear hormone receptor DAF-12 (Strongyloides stercoralis) | HEK293 ssDAF-12/GRIP1 lit1-tk-luc reporter; % of 3 µM dafachronic acid response | activation, % at 6.8 µM | actives 1% (n = 370,000) | AID 652126, 2013;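 active = activation above the mean over all tested compounds plus 3 SD, cut at about 0.9% in these data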;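 note: 0% = DMSO-only wells and 100% = 3 µM delta7-dafachronic acid wells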
# SMARCA2 conf: SMARCA2 (BRM) function activators, confirmation, cell-based, luminescence, triplicate. shares compounds with SMARCA2 act. MG213 cells, MMTV-luciferase with dexamethasone, overnight; MG213 cells expressing E1A, Rb sequestered; DMSO wells 0%, reference activator 100%. activation, % at 9.1 µM. actives 30% (n = 3,500). AID 652260, 2013;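 active = activation above its plate's cutoff, the mean activation of tested wells plus 3 SD, cut at about 7.9% in these data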
# GAL4-VP16 Luc: GAL4-VP16 luciferase reporter activation, counter-screen for SMARCA2 (BRM) activator project, cell-based, pG5luc, luminescence, high throughput. shares compounds with SMARCA2 act. HEK293 GAL4-VP16 pG5luc reporter; scaled: DMSO wells 0%, SAHA wells 100%. activation, % at 9.1 µM. actives 41% (n = 3,500);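 active = activation above the solvent-only control well mean plus 3 SD, averaged across control plates, cut at about 5.2% in these data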
# * hit, by the source's call; x = no result shown.
SMILES,SMARCA2 act,hcDAF12 agonist,hgDAF12 agonist,DAX1 inh,ssDAF-12 act,SMARCA2 conf,GAL4-VP16 Luc
Cc1ccccc1NC(=O)C1CCCN1S(=O)(=O)c1cccnc1 (stereo unspecified),2.5,1.4,2.8,0.6,-2.2,x,x
C=C(C)Cn1c(=O)c(NC(=O)c2ccccc2)c2n(c1=S)CCC2,-2.5,0.6,1.9,0.0,-0.6,x,x
CN(CCc1ccccn1)C(=O)c1cccnc1Oc1ccccc1,11.6*,0.8,0.3,0.1,-1.0,-0.8,1.8
Nc1nc(-c2ccc(Cl)cc2)cs1,9.1*,1.8,4.6,3.4,0.0,7.3,1.4
CCCCS(=O)(=O)N1CCCc2nc(-c3ccc(OC)cc3)ccc21,-6.9,-1.5,-0.7,-1.1,-0.9,x,x
COc1cccc(-c2nnc3sc(-c4cccs4)nn23)c1,0.1,-1.1,2.1,-0.4,-1.2,x,x
O=C(CCC(NC(=O)OCc1ccccc1)C(=O)OCc1ccccc1)NCC(=O)OCc1ccccc1 (stereo unspecified),-2.9,1.0,-0.7,0.2,-1.1,x,x
O=C(N/N=C/c1cccs1)c1ccccn1,10.3*,4.8,11.5*,3.4,0.0,9.6*,8.9*
Nc1ncnc2c1ncn2[C@@H]1O[C@H](C(=O)N[C@@H](CCc2ccccc2)C(=O)N2CCN(C(=O)C(F)(F)F)CC2)[C@@H](O)[C@H]1O,-1.2,-1.1,-2.9,1.0,-0.6,x,x
CCOC(=O)C(C)(C)CC#CCN(CC#Cc1ccccc1)S(=O)(=O)c1ccc(C)cc1,-5.8,-0.7,1.8,-0.6,-1.2,x,x
Cc1nc2c(OCc3ccc(Cl)cc3)cccn2c1N(C)C(=O)CCC1CCCC1,8.3*,-1.0,10.5*,-0.6,-0.9,-3.7,-0.8
S=c1[nH]ncn1/N=C/c1ccc(N2CCOCC2)cc1,9.2*,1.5,6.9,2.5,-0.1,9.2*,11.3*
O=C(N/N=C/c1ccoc1)c1cc(O)cc(O)c1,1.0,-0.6,-0.7,1.2,-0.5,x,x
COc1c(C(=O)NNC(=O)c2ccccc2)csc1Br,15.7*,4.0,5.6,1.0,0.8,3.1,7.0*
Cc1cc2nc(-c3nnnn3-c3c(C)cccc3C)c(=O)[nH]c2cc1C,8.0*,-1.1,2.5,-0.2,-0.3,-3.1,0.7
COCOCCn1cc(CN2CCS(=O)(=O)N(Cc3ccc(-c4ccc(OC)cc4)cc3)C(C)C2=O)nn1 (stereo unspecified),-7.1,-1.6,-0.4,-0.1,-0.9,x,x
CSc1nc2ccc3nc(NC(=O)c4ccc(C)cc4)sc3c2s1,1.2,0.3,0.7,0.3,-0.7,x,x
CCCCCn1nnnc1C1(C)CCSCC(=O)N1Cc1ccco1 (stereo unspecified),8.4*,-1.6,0.8,-0.2,0.0,-0.8,-0.6
CCc1cccc2c(C(=O)COC(=O)c3c(C)noc3C)c[nH]c12,8.6*,-2.0,1.4,0.0,-2.0,3.8,0.4
C=CCNC(=O)c1c(Br)cnn1-c1ccc(C)cc1,9.2*,4.2,8.2,1.9,-0.3,10.6*,10.7*
COc1ccc(-c2cn3cc([N+](=O)[O-])ccc3n2)cc1OC,0.1,-1.1,8.0,0.0,-1.7,x,x
COc1ccc(C2=NN(C(=O)CCCC(=O)O)C(c3cccs3)C2)cc1OC (stereo unspecified),2.1,-0.9,1.3,0.7,-1.2,x,x
COc1ccc(-c2nc(Cn3c(SCc4cccc(F)c4)nc4ccncc43)c(C)o2)cc1OC,-2.4,-1.5,0.1,-0.9,-1.6,x,x
CNC(=O)Nc1ccc2nc(C)sc2c1,4.9,2.9,2.4,0.5,-1.5,x,x
Clc1cccc(Cc2c(-c3cccc(Br)c3)nc3ccc(Cl)cn23)c1,0.9,2.3,4.1,1.6,-0.7,x,x
SMILES,SMARCA2 act,hcDAF12 agonist,hgDAF12 agonist,DAX1 inh,ssDAF-12 act,SMARCA2 conf,GAL4-VP16 Luc
COc1ccc(N2C(=O)C3C(C2=O)C(C(=O)c2ccc(Cl)cc2)N2CCCC32)cc1 (stereo unspecified),12.3*,0.0,0.0,-0.1,-0.2,2.2,-1.4
COC(=O)[C@H](CC(C)C)N(Cc1cn(CC2CCCCC2)nn1)S(=O)(=O)c1ccc(F)cc1Br,1.9,-2.4,4.1,-0.8,-1.3,x,x
COC(=O)[C@]12C[C@H](CC(=O)N3CCOCC3)C(=O)N(Cc3cccc4ccccc34)C1=C[C@H](C(C)(C)C)O[C@@H]2C,-3.2,-1.9,1.0,-0.5,-1.0,x,x
Cc1ccc(O)c(C2=NNC(O)(C(F)(F)F)C2)c1 (stereo unspecified),-2.9,-1.6,-0.5,-0.9,-1.6,x,x
CCc1nnc(NS(=O)(=O)c2ccc(N/C=C/C(=O)c3ccc(C)cc3)cc2)s1,7.2,2.8,8.0,2.1,-0.1,x,x
CCC1(c2ccc(Cl)cc2)NC(=S)N(c2ccc(C)cc2)N1 (stereo unspecified),9.3*,6.2*,11.1*,1.0,0.5,1.0,3.1
CC1=Nn2c(nc3sc4c(c3c2=O)CCCC4)SC1,10.1*,-2.1,4.4,0.6,-1.2,0.0,0.7
CC(=NO)c1ccc2c(c1)Cc1cc([N+](=O)[O-])ccc1-2,11.6*,3.5,9.2,1.9,0.6,7.8,4.9
CCN=c1sc(C(=O)OC)cc(=O)n1CC,10.6*,-1.8,3.4,0.5,-0.7,8.6*,1.1
Cc1ccc(-n2c(C)csc2=N)cc1,8.7*,3.0,9.1,1.6,0.5,7.6,18.6*
CN(C(=O)c1cc(-c2ccccc2)on1)C1CCCCC1,9.1*,2.2,11.4*,2.8,0.0,11.1*,9.3*
CC(=O)C1=C(C)NC(SCC(=O)c2ccc(Cl)c(Cl)c2)=C(C#N)C1c1ccco1 (stereo unspecified),8.6*,-3.3,-0.4,0.1,-1.8,-5.2,-0.4
O=C(NCC1OCCc2ccccc21)c1ccc(NC(=O)c2ccc(Cl)cc2Cl)cc1 (stereo unspecified),9.4*,-0.8,2.2,-0.8,-1.3,-4.0,0.6
CCc1ccc2nc3nc(C)cc(C)c3c(N)c2c1,6.2,2.2,3.4,0.2,-0.4,x,x
C[C@@H]1[C@@H](O)C[C@@]2(C[C@H](O)c3cc(Cl)cc(Cl)c3O2)O[C@H]1c1ccccc1Cl,-1.5,-0.9,0.7,0.2,-1.0,x,x
COc1ccc(S(=O)(=O)CCC(=O)N2CCN(c3ccccc3F)CC2)cc1,-2.2,-1.0,-2.7,-0.6,-1.5,x,x

# High-throughput results (PubChem)
